# Experimental data reported in the supplement of paper PMC12282887.
# ± gives the standard deviation of the averaged measurements.
# Legend:
# Experiment in all cases: promoter activity interaction Z-score (Lux/OD deviation from empty-vector control); higher = stronger promoter induction by the compound
# [1] = tested on: E. coli BW25113 acrABp lux reporter
# Outline: (§1)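 E. coli BW25113, as wild type or one of three single-gene deletion strains, carried low-copy luxCDABE promoter reporters and grew in 40 µl LB Lennox in 384-well plates at 37°C, with OD600 and luminescence read every 30 min for 12 h. Each compound was run at four 1:2 dilutions in biological duplicates, integration spanned 0–8 h for wild type and 1–9 h for deletion strains, and wells under 10% of the median growth value were dropped. The score is the Z-transformed residual of growth-normalised luminescence fitted against a control.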
# [2] = tested on: E. coli BW25113 micFp lux reporter
# Outline: as §1
# [3] = tested on: E. coli BW25113 ompFp lux reporter
# Outline: as §1
# [4] = tested on: E. coli BW25113 robp lux reporter
# Outline: as §1
# [5] = tested on: E. coli BW25113 soxSp lux reporter
# Outline: as §1
# [6] = tested on: E. coli BW25113 tolCp lux reporter
# Outline: as §1
# [7] = 17.8 µg/ml, genetic background: wild type
# [8] = 17.8 µg/ml, genetic background: ΔmarA
# [9] = 17.8 µg/ml, genetic background: Δrob
# [10] = 17.8 µg/ml, genetic background: ΔsoxS
# [11] = 35.7 µg/ml, genetic background: wild type
# [12] = 35.7 µg/ml, genetic background: ΔmarA
# [13] = 35.7 µg/ml, genetic background: Δrob
# [14] = 35.7 µg/ml, genetic background: ΔsoxS
# [15] = 71.3 µg/ml, genetic background: wild type
# [16] = 71.3 µg/ml, genetic background: ΔmarA
# [17] = 71.3 µg/ml, genetic background: Δrob
# [18] = 71.3 µg/ml, genetic background: ΔsoxS
# [19] = 142.7 µg/ml, genetic background: wild type
# [20] = 142.7 µg/ml, genetic background: ΔmarA
# [21] = 142.7 µg/ml, genetic background: Δrob
# [22] = 142.7 µg/ml, genetic background: ΔsoxS
structure (smiles),measurement,setting,value
O=C(/C=C/C=C/c1ccc2c(c1)OCO2)N1CCCCC1 [Piperine],promoter activity interaction Z-score,[1]; [7],0.246 ± 0.24
same,promoter activity interaction Z-score,[1]; [8],2.16 ± 0.78
same,promoter activity interaction Z-score,[1]; [9],-0.45 ± 0.37
same,promoter activity interaction Z-score,[1]; [10],-0.228 ± 0.025
same,promoter activity interaction Z-score,[1]; [11],-0.267 ± 0.27
same,promoter activity interaction Z-score,[1]; [12],-0.218 ± 0.58
same,promoter activity interaction Z-score,[1]; [13],-0.35 ± 0.11
same,promoter activity interaction Z-score,[1]; [14],-0.339 ± 0.26
same,promoter activity interaction Z-score,[1]; [15],0.114 ± 0.35
same,promoter activity interaction Z-score,[1]; [16],1.19 ± 0.28
same,promoter activity interaction Z-score,[1]; [17],-0.349 ± 0.35
same,promoter activity interaction Z-score,[1]; [18],-0.246 ± 0.6
same,promoter activity interaction Z-score,[1]; [19],-0.023 ± 0.22
same,promoter activity interaction Z-score,[1]; [20],0.484 ± 0.7
same,promoter activity interaction Z-score,[1]; [21],-0.275 ± 0.24
same,promoter activity interaction Z-score,[1]; [22],0.0345 ± 0.17
same,promoter activity interaction Z-score,[2]; [7],0.0366 ± 0.31
same,promoter activity interaction Z-score,[2]; [8],-0.191 ± 0.14
same,promoter activity interaction Z-score,[2]; [9],0.0158 ± 0.19
same,promoter activity interaction Z-score,[2]; [10],-0.381 ± 0.062
same,promoter activity interaction Z-score,[2]; [11],-0.332 ± 0.016
same,promoter activity interaction Z-score,[2]; [12],-0.0943 ± 0.12
same,promoter activity interaction Z-score,[2]; [13],0.0827 ± 0.3
same,promoter activity interaction Z-score,[2]; [14],-0.204 ± 0.038
same,promoter activity interaction Z-score,[2]; [15],0.0474 ± 0.091
same,promoter activity interaction Z-score,[2]; [16],-0.151 ± 0.15
same,promoter activity interaction Z-score,[2]; [17],-0.00444 ± 0.34
same,promoter activity interaction Z-score,[2]; [18],-0.417 ± 0.16
same,promoter activity interaction Z-score,[2]; [19],0.0188 ± 0.37
same,promoter activity interaction Z-score,[2]; [20],0.0457 ± 0.14
same,promoter activity interaction Z-score,[2]; [21],-0.043 ± 0.02
same,promoter activity interaction Z-score,[2]; [22],-0.135 ± 0.14
same,promoter activity interaction Z-score,[3]; [7],-0.0829 ± 0.54
same,promoter activity interaction Z-score,[3]; [8],-1.35 ± 0.34
same,promoter activity interaction Z-score,[3]; [9],-0.822 ± 0.25
same,promoter activity interaction Z-score,[3]; [10],-0.433 ± 0.063
same,promoter activity interaction Z-score,[3]; [11],-0.415 ± 0.064
same,promoter activity interaction Z-score,[3]; [12],-1.08 ± 0.24
same,promoter activity interaction Z-score,[3]; [13],-0.634 ± 0.12
same,promoter activity interaction Z-score,[3]; [14],-0.567 ± 0.14
same,promoter activity interaction Z-score,[3]; [15],-0.476 ± 0.17
same,promoter activity interaction Z-score,[3]; [16],-1.71 ± 0.16
same,promoter activity interaction Z-score,[3]; [17],-0.778 ± 0.1
same,promoter activity interaction Z-score,[3]; [18],-1.09 ± 0.28
same,promoter activity interaction Z-score,[3]; [19],-0.342 ± 0.011
same,promoter activity interaction Z-score,[3]; [20],-0.966 ± 0.094
same,promoter activity interaction Z-score,[3]; [21],-0.486 ± 0.29
same,promoter activity interaction Z-score,[3]; [22],-0.548 ± 0.51
same,promoter activity interaction Z-score,[4]; [7],0.172 ± 0.75
same,promoter activity interaction Z-score,[4]; [8],-0.36 ± 0.095
same,promoter activity interaction Z-score,[4]; [9],0.172 ± 1.4
same,promoter activity interaction Z-score,[4]; [10],-0.316 ± 0.4
same,promoter activity interaction Z-score,[4]; [11],0.097 ± 0.42
same,promoter activity interaction Z-score,[4]; [12],-1.12 ± 0.12
same,promoter activity interaction Z-score,[4]; [13],-0.276 ± 0.084
same,promoter activity interaction Z-score,[4]; [14],-0.113 ± 0.51
same,promoter activity interaction Z-score,[4]; [15],-0.241 ± 0.27
same,promoter activity interaction Z-score,[4]; [16],-0.584 ± 0.63
same,promoter activity interaction Z-score,[4]; [17],0.349 ± 1.6
same,promoter activity interaction Z-score,[4]; [18],-0.312 ± 0.18
same,promoter activity interaction Z-score,[4]; [19],1.83 ± 1.8
same,promoter activity interaction Z-score,[4]; [20],0.000795 ± 0.15
same,promoter activity interaction Z-score,[4]; [21],0.186 ± 0.23
same,promoter activity interaction Z-score,[4]; [22],0.201 ± 0.43
same,promoter activity interaction Z-score,[5]; [7],0.109 ± 0.15
same,promoter activity interaction Z-score,[5]; [8],-0.193 ± 0.12
same,promoter activity interaction Z-score,[5]; [9],0.0591 ± 0.33
same,promoter activity interaction Z-score,[5]; [10],-0.222 ± 0.045
same,promoter activity interaction Z-score,[5]; [11],-0.168 ± 0.034
same,promoter activity interaction Z-score,[5]; [12],-0.0932 ± 0.073
same,promoter activity interaction Z-score,[5]; [13],0.0518 ± 0.4
same,promoter activity interaction Z-score,[5]; [14],-0.0694 ± 0.036
same,promoter activity interaction Z-score,[5]; [15],0.0967 ± 0.17
same,promoter activity interaction Z-score,[5]; [16],-0.245 ± 0.091
same,promoter activity interaction Z-score,[5]; [17],0.0476 ± 0.29
same,promoter activity interaction Z-score,[5]; [18],-0.421 ± 0.13
same,promoter activity interaction Z-score,[5]; [19],-0.0465 ± 0.24
same,promoter activity interaction Z-score,[5]; [20],-0.324 ± 0.079
same,promoter activity interaction Z-score,[5]; [21],-0.0385 ± 0.2
same,promoter activity interaction Z-score,[5]; [22],-0.403 ± 0.12
same,promoter activity interaction Z-score,[6]; [7],0.553 ± 0.54
same,promoter activity interaction Z-score,[6]; [8],0.188 ± 1.3
same,promoter activity interaction Z-score,[6]; [9],0.472 ± 2.8
same,promoter activity interaction Z-score,[6]; [10],-0.947 ± 0.95
same,promoter activity interaction Z-score,[6]; [11],0.236 ± 0.38
same,promoter activity interaction Z-score,[6]; [12],-0.452 ± 0.27
same,promoter activity interaction Z-score,[6]; [13],-0.598 ± 1.4
same,promoter activity interaction Z-score,[6]; [14],-0.521 ± 0.018
same,promoter activity interaction Z-score,[6]; [15],0.515 ± 0.49
same,promoter activity interaction Z-score,[6]; [16],-0.357 ± 0.42
same,promoter activity interaction Z-score,[6]; [17],-0.0523 ± 0.77
same,promoter activity interaction Z-score,[6]; [18],0.108 ± 1.1
same,promoter activity interaction Z-score,[6]; [19],0.274 ± 0.22
same,promoter activity interaction Z-score,[6]; [20],0.331 ± 2.3
same,promoter activity interaction Z-score,[6]; [21],-0.437 ± 0.62
same,promoter activity interaction Z-score,[6]; [22],-0.524 ± 0.86
